Compound activity from PubChem.
In the library only some 10% were active in any assay of this set; here they are far more common.
CtBP-E1A blk: CtBP/E1A binding inhibition | actives 0.49% (n = 340,000) | AlphaScreen GST-E1A/His-CtBP binding, 1536-well; hits give low values | activity change, % (concentration not given with the values); in the data active means activity change below about -65%; inconclusive means mostly about -30% to -63%; further: on the % scale 0 is the no-effect control and ±100 the full control effect
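Steps: dispense buffer (Tris pH 8.0, NaCl 300 mM, TCEP 1 mM, BSA, Tween 20); add 5X protein mix (GST-E1A, His-CtBP, 125 nM each); pin 23 nL compound; 2 h at 37 °C, dark; add 5X beads (50 ug/mL); 1 h; read.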
BAZ2B block: blocks human BAZ2B | Q9UIF8 | AlphaScreen BAZ2B-H3K14Ac peptide displacement | Potency, µM (doses to about 114 µM), inactives show top-dose activity change, negative = inhibition, actives largely listed as inhibitors | actives 4.4% (n = 360,000) | AID 504333; further: potency means the concentration at half of the fitted maximal effect; on the % scale 0 is the no-effect control and ±100 the full control effect; nearly all actives have a fitted effect of over 60% in size
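BAZ2B 50 nM plus b-H3(5-23)K14Ac 50 nM, PBS pH 7.4/0.01% Tween-20, 30 min RT; compound added (max 110 uM), 30 min RT; streptavidin donor/Ni-chelate acceptor beads 10 ug/mL final, 20 min dark; AlphaScreen read.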
JMJD2A Tudor: JMJD2A Tudor domain (human) inhibition; O75164; AlphaScreen JMJD2A-Tudor / H3K4me3 peptide binding; Potency, µM (top dose mostly 114 µM), inactives show at the highest dose activity change, negative = inhibition, hits mostly inhibitors; actives 4.4% (n = 390,000); further: potency means the concentration at half of the fitted maximal effect; on the % scale 0 is the no-effect control and ±100 the full control effect; nearly all actives have a fitted effect of over 50% in size
Six1-Eya2 blk: inhibitors of human Six1/Eya2 interaction. Q15475+O00167. AlphaScreen GST-Six1/His-Eya2 binding, biochemical; hits give low values. activity change, % (test concentration not listed). actives 0.56% (n = 360,000). AID 651725; in the data active means activity change below about -65%; inconclusive means mostly about -30% to -63%; further: on the % scale 0 is the no-effect control and ±100 the full control effect
Target sequence (O00167 whole entry, looked up): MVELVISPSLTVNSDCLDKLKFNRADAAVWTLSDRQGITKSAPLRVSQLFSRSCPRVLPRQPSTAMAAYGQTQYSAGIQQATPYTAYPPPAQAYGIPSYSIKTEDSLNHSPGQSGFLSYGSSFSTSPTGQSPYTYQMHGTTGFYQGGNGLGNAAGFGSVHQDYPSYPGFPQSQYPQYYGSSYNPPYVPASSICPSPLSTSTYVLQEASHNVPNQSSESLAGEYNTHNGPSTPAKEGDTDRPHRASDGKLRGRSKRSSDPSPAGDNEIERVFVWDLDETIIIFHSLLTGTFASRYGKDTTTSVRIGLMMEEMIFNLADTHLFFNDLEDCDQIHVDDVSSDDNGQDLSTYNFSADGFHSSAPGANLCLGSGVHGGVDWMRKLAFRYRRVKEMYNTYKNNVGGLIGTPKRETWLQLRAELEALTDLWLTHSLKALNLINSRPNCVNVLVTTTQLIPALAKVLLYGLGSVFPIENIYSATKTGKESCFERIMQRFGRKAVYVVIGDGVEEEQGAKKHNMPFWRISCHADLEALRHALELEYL
Target sequence (Q15475 whole entry, looked up): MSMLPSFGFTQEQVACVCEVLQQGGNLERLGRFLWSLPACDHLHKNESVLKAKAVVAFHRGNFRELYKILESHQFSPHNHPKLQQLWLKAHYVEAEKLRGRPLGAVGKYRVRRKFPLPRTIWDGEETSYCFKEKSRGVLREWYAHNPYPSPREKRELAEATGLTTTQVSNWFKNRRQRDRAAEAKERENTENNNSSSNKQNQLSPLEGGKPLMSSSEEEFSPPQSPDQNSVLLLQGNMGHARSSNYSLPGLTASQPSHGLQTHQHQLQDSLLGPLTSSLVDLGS
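AlphaScreen luminescence read after one hour at 37 °C in darkness. Pin-transferred compounds met GST-Six1 and His-Eya2 protein (5X stock 250 nM/500 nM) plus glutathione donor and Ni-chelate acceptor beads (5X, 50 ug/mL).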
HP1b chromo inh: inhibitors of HP1-beta chromodomain binding to methylated histone tails. Potency, µM (top dose mostly 114 µM), for inactives: at the highest dose activity change, negative = inhibition, usual class: inhibitors. actives 0.56% (n = 390,000). P83916. AlphaScreen HP1-beta / biotin-H3K9me3 peptide binding; further: potency means the concentration at half of the fitted maximal effect; nearly all actives have a fitted effect of over 70% in size
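AlphaScreen: HP1-beta (50 nM) preformed 30 min with biotin-H3(1-18)K9me3 peptide (50 nM) in PBS pH 7.4, 0.01% Tween-20. Compound added for 30 min at RT, then streptavidin donor/nickel chelate acceptor beads (10 ug/mL) for 30 min.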
G9a inh: blocks human histone lysine methyltransferase G9a. Q96KQ7. G9a H3K9 monomethylation, AlphaScreen, 2 h. actives 8.8% (n = 350,000). Potency, µM (doses to about 102 µM), for inactives: top-dose activity, negative = inhibition, hits mostly inhibitors; further: potency means the concentration at half of the fitted maximal effect; on the % scale 0 is the no-effect control and ±100 the full control effect; nearly all actives have a fitted effect of over 75% in size
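G9a (20 nM) preincubated 15 min RT with compounds, then 500 nM biotinylated H3K9 peptide and 20 uM SAM added; 2 h RT reaction. Monomethyl-H3K9 product detected by AlphaScreen with anti-H3K9me1 antibody, streptavidin donor and anti-rabbit IgG acceptor beads.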
* hit, by the source's call; [ ] = dose if it differs, or a comment. Unless noted, the call rests on the fitted dose curve; in most records, active means well fitted inhibition curve with a large enough effect; inconclusive means small, poorly fitted or top-dose-only effect; inactive means no such curve, though single readings can be large or run the other way.

Cc1c(C(=O)OC2CCC(C)CC2)[nH]c2c1C(=O)CC(c1ccc(F)cc1)C2 (stereo not drawn) was read as BAZ2B block 0.2%, JMJD2A Tudor -15.1%, HP1b chromo inh 18.6% and G9a inh 6.9%[59 µM].
Screening COc1ccc(C(=O)N/N=C(/C)c2ccc(N3CCCCC3)cc2)cc1 returned CtBP-E1A blk 1.7, BAZ2B block 2.1%, JMJD2A Tudor 50.1µM*, Six1-Eya2 blk -0.4, HP1b chromo inh 8.0% and G9a inh 20.0%[59 µM].
CCN(CC)c1ccc(C(=O)NC(=S)N2CCN(Cc3ccc4c(c3)OCO4)CC2)cc1 was read as CtBP-E1A blk inconclusive, BAZ2B block inconclusive, JMJD2A Tudor inconclusive, Six1-Eya2 blk inconclusive, HP1b chromo inh -19.7% and G9a inh 39.8µM*.
`CCOc1cc(C2CC(=O)Nc3cc(C)c(C)cc32)ccc1O` (stereo not drawn) gave CtBP-E1A blk -11.2, BAZ2B block 3.1%, JMJD2A Tudor -11.6%, Six1-Eya2 blk -0.2, HP1b chromo inh 3.2% and G9a inh 2.6%.
Screening O=C(NC1CCCCC1)N1CCC(n2cnc3ccccc32)CC1 returned CtBP-E1A blk 1.7, BAZ2B block inconclusive, JMJD2A Tudor 56.2µM*, Six1-Eya2 blk 7.8, HP1b chromo inh 19.5% and G9a inh 56.2µM*.
COC(=O)c1ccc(N2CCOCC2)c(NC(=O)Nc2cccc(OC)c2)c1 was read as CtBP-E1A blk 0.7, BAZ2B block 4.7%, JMJD2A Tudor -8.3%, Six1-Eya2 blk -3.9, HP1b chromo inh -1.6% and G9a inh 44.7µM*.
C/C(=N\NS(=O)(=O)c1cccc([N+](=O)[O-])c1)c1cccnc1 was read as CtBP-E1A blk -4.7, BAZ2B block -21.7%, JMJD2A Tudor 7.6%, Six1-Eya2 blk 11.2, HP1b chromo inh 20.0% and G9a inh 31.6µM*.
For COc1ccc(CN2CCOCCOCCOCCOCCOCC2)cc1 the results were CtBP-E1A blk 4.9, BAZ2B block 3.1%, JMJD2A Tudor -4.3%, Six1-Eya2 blk -0.7, HP1b chromo inh 8.0% and G9a inh -1.6%.
For Cc1ccc2ncc(C(=O)NC(C)c3ccccc3)c(=O)n2c1 (stereo not drawn) the results were BAZ2B block -1.4%, JMJD2A Tudor -13.1%, HP1b chromo inh 14.6% and G9a inh 6.2%[59 µM].
`COc1ccc(C(=O)COC(=O)c2ccccn2)cc1OC` gave CtBP-E1A blk inconclusive, BAZ2B block inconclusive, JMJD2A Tudor -24.5%, Six1-Eya2 blk -16.0, HP1b chromo inh 23.6% and G9a inh inconclusive.
For COc1cc(Br)c(CC(=O)O)cc1OC the results were CtBP-E1A blk -2.2, BAZ2B block -25.5%, JMJD2A Tudor -29.7%, Six1-Eya2 blk 8.3, HP1b chromo inh 8.1% and G9a inh inconclusive.
Cc1ccc(OCCCCN2CCC(C)CC2)cc1 was read as CtBP-E1A blk 6.1, BAZ2B block 50.1µM*, JMJD2A Tudor 3.16µM*, Six1-Eya2 blk 4.6, HP1b chromo inh inconclusive and G9a inh -32.3%.
Screening CCOC(=O)c1ccc(NC(=O)CN2C(=O)c3cccnc3Oc3ccc(Cl)cc32)cc1 returned BAZ2B block inconclusive, JMJD2A Tudor -35.3%, HP1b chromo inh 3.5% and G9a inh -10.3%[59 µM].
`COc1ccc(CN2CCSCC2)cc1C` gave CtBP-E1A blk 2.0, BAZ2B block 79.4µM*, JMJD2A Tudor 8.91µM*, Six1-Eya2 blk -1.6, HP1b chromo inh inconclusive and G9a inh 10µM*.
`CCC(C(=O)Nc1cc(C)ccc1OC)n1nnc(C(=O)OC)c1C(=O)OC` (stereo not drawn) gave BAZ2B block 2.8%, JMJD2A Tudor -13.4%, HP1b chromo inh 14.6% and G9a inh 1.6%[59 µM].
For O=C(CCNc1cccc(F)c1)c1cc2ccccc2o1 the results were CtBP-E1A blk -5.2, BAZ2B block 13.2%, JMJD2A Tudor -23.2%, Six1-Eya2 blk -3.6, HP1b chromo inh 37.1% and G9a inh 10µM*.
Screening Cc1nnc(SCc2c(Cl)cccc2[N+](=O)[O-])s1 returned CtBP-E1A blk 0.0, BAZ2B block -24.4%, JMJD2A Tudor -2.1%, Six1-Eya2 blk 3.1, HP1b chromo inh 41.7% and G9a inh inconclusive.
`Cc1cc(C)cc(OCCCC(=O)O)c1` gave CtBP-E1A blk 4.1, BAZ2B block -1.7%, JMJD2A Tudor -15.0%, Six1-Eya2 blk 14.5, HP1b chromo inh 19.9% and G9a inh -48.0%.
For Cc1ccc(Cl)cc1Nc1nc(-c2sc(NC(=O)C(C)(C)C)nc2C)cs1 the results were CtBP-E1A blk 20.7, BAZ2B block 56.2µM*, JMJD2A Tudor inconclusive, Six1-Eya2 blk 10.8, HP1b chromo inh 12.8% and G9a inh inconclusive.
Screening CCN(CC)c1ccc(NC(=O)c2ccc3c(c2)OCO3)cc1 returned CtBP-E1A blk -16.6, BAZ2B block 44.7µM*, JMJD2A Tudor inconclusive, Six1-Eya2 blk -27.3, HP1b chromo inh inconclusive and G9a inh 6.31µM*.
`CC(=O)c1cnc2c(-c3ccc(Cl)cc3)cnn2c1C` gave CtBP-E1A blk -2.0, BAZ2B block 6.7%, JMJD2A Tudor -10.7%[11.4 µM], Six1-Eya2 blk 11.5, HP1b chromo inh -0.6% and G9a inh 24.6%[59 µM].
Oc1c(Cl)c(Cl)c2ncccc2c1Cl was read as CtBP-E1A blk -0.5, JMJD2A Tudor inconclusive, Six1-Eya2 blk -14.1 and HP1b chromo inh inconclusive.
Screening COc1cccc(/C=c2\sc3nc(-c4cccs4)nn3c2=O)c1OC returned CtBP-E1A blk 10.5, BAZ2B block -24.0%, JMJD2A Tudor -20.8%, Six1-Eya2 blk 3.0, HP1b chromo inh -18.8% and G9a inh -42.3%[59 µM].
For O=C(CCN1CCOCC1)c1ccccc1 the results were CtBP-E1A blk -7.3, BAZ2B block 2.3%, JMJD2A Tudor -8.3%, Six1-Eya2 blk -3.0, HP1b chromo inh 37.1% and G9a inh 44.7µM*.
Screening O=C(NNc1c(Cl)cccc1Cl)c1sccc1Cl returned CtBP-E1A blk 12.4, BAZ2B block -14.2%, JMJD2A Tudor -8.7%, Six1-Eya2 blk -12.9, HP1b chromo inh 72.5% and G9a inh 12.6µM*.
For CCOc1cc(N2CCOCC2)c(OCC)cc1NC(=O)c1ccc2ccccc2n1 the results were CtBP-E1A blk -16.6, BAZ2B block 15.8µM*, JMJD2A Tudor 22.4µM*, Six1-Eya2 blk inconclusive, HP1b chromo inh inconclusive and G9a inh 17.8µM*.
